Measured values taken from PubChem BioAssay (Tox21).
Results filed as inconclusive are left out. The source made the active and inactive calls. Unless noted, calls follow the shape of the dose curve; as a rule, active = well fitted curve in the direction sought with a large enough effect in the repeat runs; inconclusive = weak or mixed curves; inactive = no such curve, though single readings can be large; an effect the other way counts as inactive or inconclusive.

Key:
[1] = qHTS assay to identify small molecule antagonists of the estrogen receptor alpha (ER-alpha) signaling pathway using the BG1 cell line in the presence of 0.1 nM 17-beta-estradiol - cell viability counter screen (AID 1259241); also: nearly all actives have a fitted effect of over 40% in size
Procedure, shortened: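 Viability in VM7Luc4E2 cells after 22 hr compound exposure under 0.1 nM 17beta-estradiol stimulation, by CellTiter-Fluor.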

[2] = target: Androgen receptor (Homo sapiens) (UniProt P10275); assay: qHTS assay to identify small molecule antagonists of the androgen receptor (AR) signaling pathway using the MDA cell line in the presence of 0.5 nM R1881 (AID 1259243); also: nearly all actives have a fitted effect of over 50% in size
Chain of Androgen receptor (Homo sapiens) (P10275 whole entry, looked up): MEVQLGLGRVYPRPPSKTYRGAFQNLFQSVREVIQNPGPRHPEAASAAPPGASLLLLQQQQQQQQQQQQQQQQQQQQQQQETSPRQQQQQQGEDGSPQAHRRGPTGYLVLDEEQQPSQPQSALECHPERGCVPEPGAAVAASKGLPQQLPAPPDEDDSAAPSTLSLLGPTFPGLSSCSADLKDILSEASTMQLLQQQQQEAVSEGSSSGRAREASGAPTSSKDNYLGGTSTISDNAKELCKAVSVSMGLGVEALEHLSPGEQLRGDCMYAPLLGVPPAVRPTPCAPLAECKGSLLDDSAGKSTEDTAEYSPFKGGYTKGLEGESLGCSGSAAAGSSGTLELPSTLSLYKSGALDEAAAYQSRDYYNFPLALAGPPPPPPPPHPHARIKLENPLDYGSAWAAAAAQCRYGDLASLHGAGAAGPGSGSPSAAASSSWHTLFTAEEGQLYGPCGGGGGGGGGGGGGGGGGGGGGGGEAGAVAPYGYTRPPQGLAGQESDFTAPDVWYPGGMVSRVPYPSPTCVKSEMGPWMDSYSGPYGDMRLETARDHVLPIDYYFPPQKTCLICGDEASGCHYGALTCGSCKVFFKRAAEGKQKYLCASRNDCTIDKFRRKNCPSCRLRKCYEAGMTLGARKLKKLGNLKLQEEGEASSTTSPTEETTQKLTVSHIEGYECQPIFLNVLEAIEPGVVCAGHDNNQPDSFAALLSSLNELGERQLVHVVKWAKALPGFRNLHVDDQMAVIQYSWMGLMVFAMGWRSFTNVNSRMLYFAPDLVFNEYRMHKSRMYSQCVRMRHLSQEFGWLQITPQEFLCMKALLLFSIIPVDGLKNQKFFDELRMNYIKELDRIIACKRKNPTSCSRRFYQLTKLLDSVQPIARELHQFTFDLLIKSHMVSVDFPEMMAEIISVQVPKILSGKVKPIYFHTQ
Procedure, shortened: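 MDA-kb2 cells (MMTV-luciferase, responsive to AR and GR) at 3,000/well, rested 5 h at 37C, 0% CO2, then given compounds plus 0.5 nM R1881 (final) for 16 hr. Luciferase read with ONE-Glo after 30 min at room temperature.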

[3] = qHTS assay to identify small molecule HDAC inhibitors - cell viability counter screen (AID 1259365); also: series mostly up to about 92 µM; nearly all actives have a fitted effect of over 50% in size
Procedure, shortened: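 Cytotoxicity was gauged in wild-type HCT-116 cells after a brief 2hr treatment with DMSO-dissolved compounds at 37C and 5% CO2, using CellTiter-Glo luminescence developed for 30min at room temperature.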

[4] = qHTS assay to identify small molecule agonists of the sonic hedgehog signaling (Shh) pathway - cell viability counter screen (AID 1259366); also: nearly all actives have a fitted effect of over 50% in size
Procedure, shortened: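 Stable Gli1-Luc NIH/3T3 clone, 2,000 cells/well. Compound exposure 24hr at 37C. Read-out: CellTiter-Fluor fluorescence.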

[5] = qHTS assay to identify small molecule antagonists of the sonic hedgehog signaling (Shh) pathway - cell viability counter screen (AID 1259367); also: nearly all actives have a fitted effect of over 55% in size
Procedure, shortened: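 NIH/3T3-derived Gli1-Luc reporter cells (2,000 per well) rested 4 hr at 37 C, then received DMSO compounds plus conditioned medium. After 23 hr of treatment, CellTiter-Fluor was added for 1 hr at 37C and fluorescence read.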

[6] = qHTS assay to identify small molecule agonists of the sonic hedgehog signaling (Shh) pathway (AID 1259368; calls by dose curve;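 also: NIH/3T3-derived 3T3Gli1-Luc cells carrying a stable Gli1-driven firefly luciferase reporter; series mostly up to about 92 µM; nearly all actives have a fitted effect of over 15% in size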)
Procedure, shortened: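 NIH/3T3-derived 3T3Gli1-Luc cells with stably integrated Gli1-driven firefly luciferase, 2,000 cells/well, compounds added after 4 hr. Incubated 24 hr at 37C, 5% CO2; luminescence read after 30 min with luciferase reagent at room temperature.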

[7] = qHTS assay to identify small molecule antagonists of the sonic hedgehog signaling (Shh) pathway (AID 1259369; calls by dose curve; also: nearly all actives have a fitted effect of over 45% in size; also: potency is read from the fitted curve at half-maximal effect)
Procedure, shortened: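 NIH/3T3-derived Gli1-Luc reporter cells plated 4 h, dosed with compound, then stimulated with conditioned medium for 24 h at 37 C. Firefly luciferase luminescence read after 30 min with detection reagent at room temperature.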

[8] = target: Estrogen receptor beta (Homo sapiens) (UniProt Q92731); assay: qHTS assay to identify small molecule agonists of the estrogen receptor beta (ER-beta) signaling pathway (AID 1259377; active = well fitted activation curve with a large enough effect in the signal ratio in the repeat runs, not every such curve was filed as active; the % refers to the signal ratio)
Chain of Estrogen receptor beta (Homo sapiens) (Q92731 whole entry, looked up): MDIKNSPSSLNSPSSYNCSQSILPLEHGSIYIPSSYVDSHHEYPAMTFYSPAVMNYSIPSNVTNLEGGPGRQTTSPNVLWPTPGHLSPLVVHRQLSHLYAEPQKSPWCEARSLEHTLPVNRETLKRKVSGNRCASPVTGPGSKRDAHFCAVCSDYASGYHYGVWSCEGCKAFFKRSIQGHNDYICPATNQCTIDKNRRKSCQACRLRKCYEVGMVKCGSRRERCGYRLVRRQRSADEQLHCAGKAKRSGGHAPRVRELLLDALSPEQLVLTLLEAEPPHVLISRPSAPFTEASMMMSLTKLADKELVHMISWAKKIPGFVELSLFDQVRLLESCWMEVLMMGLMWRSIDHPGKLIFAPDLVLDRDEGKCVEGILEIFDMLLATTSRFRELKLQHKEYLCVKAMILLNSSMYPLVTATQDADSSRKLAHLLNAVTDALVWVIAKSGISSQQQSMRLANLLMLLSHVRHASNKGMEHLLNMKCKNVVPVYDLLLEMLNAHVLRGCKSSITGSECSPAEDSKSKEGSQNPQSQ
Procedure, shortened: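 Measured by fluorescence intensity from a B/G FRET beta-lactamase substrate (2 h, room temperature) in ER-beta-UAS-bla HEK293T cells treated with DMSO-dissolved compounds for 16 hr at 37C and 5% CO2.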

[9] = target: Estrogen receptor beta (Homo sapiens) (UniProt Q92731); assay: qHTS assay to identify small molecule antagonists of the estrogen receptor beta (ER-beta) signaling pathway (AID 1259378; active = well fitted inhibition curve with a large enough effect in the signal ratio in the repeat runs, not every such curve was filed as active; the % refers to the signal ratio)
Procedure, shortened: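 ER-beta-UAS-bla HEK293T (GripTite) cells in 2% charcoal-stripped FBS medium were preincubated 6 hr at 37C, dosed with compound, then stimulated with 1 nM E2 (final) for 16 hr; beta-lactamase reporter read by B/G FRET fluorescence after 2 hr substrate loading.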

[10] = qHTS assay to identify small molecule agonists of the androgen receptor (AR) signaling pathway in the presence of an antagonist - cell viability counter screen (AID 1259379);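 also: MDA-kb2 human breast cancer cells carrying an MMTV luciferase reporter; series mostly up to about 92 µM; nearly all actives have a fitted effect of over 25% in size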
Procedure, shortened: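 MDA-kb2 cells (MMTV-luciferase, AR/GR), 3,000/well, 5 h attachment, then 3.0 µM nilutamide (final) and compounds at 15 concentrations. Viability by CellTiter-Fluor fluorescence after 16 h at 37 °C, 0% CO2, in the reporter wells.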

[11] = qHTS assay to identify small molecule agonists of the estrogen receptor beta (ER-beta) signaling pathway - cell viability counter screen (AID 1259380); also: nearly all actives have a fitted effect of over 30% in size
Procedure, shortened: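 ER-beta-UAS-bla HEK293T cells in medium with 2% charcoal-stripped FBS, pre-incubated 6 hr, then treated 16 hr at 37C. Cytotoxicity read in the same wells by CellTiter-Glo luminescence after 30 min at room temperature.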

[12] = target: Androgen receptor (Homo sapiens) (UniProt P10275); assay: qHTS assay to identify small molecule agonists of the androgen receptor (AR) signaling pathway in the presence of an antagonist (AID 1259381; calls by dose curve; also: nearly all actives have a fitted effect of over 15% in size)
Procedure, shortened: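 MDA-kb2 cells carrying MMTV-luciferase (AR/GR responsive), 3,000 cells/well, co-treated with 3.0 uM nilutamide final. Compounds at 15 concentrations, 16 hr at 37C without CO2. Luciferase luminescence read after 30 min with ONE-Glo.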

[13] = qHTS assay to identify small molecule antagonists of the estrogen receptor beta (ER-beta) signaling pathway - cell viability counter screen (AID 1259382); also: series mostly up to about 92 µM; nearly all actives have a fitted effect of over 55% in size
Procedure, shortened: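 ER-beta-UAS-bla HEK293T cells in 2% charcoal-stripped FBS medium, treated with compound plus 1 nM 17-beta-estradiol for 16 h at 37C. Viability read by CellTiter-Glo luminescence after 30 min at room temperature in the same wells.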

[14] = qHTS assay to identify small molecule agonists or antagonists of the thyroid stimulating hormone receptor (TSHR) signaling pathway - wild type cell line counter screen (AID 1259384; calls by dose curve)
Procedure, shortened: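 Wild-type HEK293 cells were plated 18 h at 37 C/5% CO2, pin-dosed with compound plus Ro20-1724 medium, held 30 min at room temperature, then given cAMP-d2 and anti-cAMP-cryptate; fluorescence was read after 1 h. Fifteen concentrations, triplicate.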

[15] = qHTS assay to identify small molecule antagonists of the androgen receptor (AR) signaling pathway using the MDA cell line in the presence of 0.5 nM R1881 - cell viability counter screen (AID 1259242); also: nearly all actives have a fitted effect of over 45% in size
Procedure, shortened: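 MDA-kb2 cells (MMTV-luciferase, AR/GR responsive) were treated with compounds plus 0.5 nM R1881 (final) for 16 hr at 37C, 0% CO2. Viability was then read in the same wells as live-cell protease fluorescence (CellTiter-Fluor, 30 min).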

[16] = target: Estrogen receptor (Homo sapiens) (UniProt P03372); assay: qHTS assay to identify small molecule antagonists of the estrogen receptor alpha (ER-alpha) signaling pathway using the BG1 cell line in the presence of 0.1 nM 17-beta-estradiol (AID 1259244); also: nearly all actives have a fitted effect of over 50% in size
Chain of Estrogen receptor (Homo sapiens) (P03372 whole entry, looked up): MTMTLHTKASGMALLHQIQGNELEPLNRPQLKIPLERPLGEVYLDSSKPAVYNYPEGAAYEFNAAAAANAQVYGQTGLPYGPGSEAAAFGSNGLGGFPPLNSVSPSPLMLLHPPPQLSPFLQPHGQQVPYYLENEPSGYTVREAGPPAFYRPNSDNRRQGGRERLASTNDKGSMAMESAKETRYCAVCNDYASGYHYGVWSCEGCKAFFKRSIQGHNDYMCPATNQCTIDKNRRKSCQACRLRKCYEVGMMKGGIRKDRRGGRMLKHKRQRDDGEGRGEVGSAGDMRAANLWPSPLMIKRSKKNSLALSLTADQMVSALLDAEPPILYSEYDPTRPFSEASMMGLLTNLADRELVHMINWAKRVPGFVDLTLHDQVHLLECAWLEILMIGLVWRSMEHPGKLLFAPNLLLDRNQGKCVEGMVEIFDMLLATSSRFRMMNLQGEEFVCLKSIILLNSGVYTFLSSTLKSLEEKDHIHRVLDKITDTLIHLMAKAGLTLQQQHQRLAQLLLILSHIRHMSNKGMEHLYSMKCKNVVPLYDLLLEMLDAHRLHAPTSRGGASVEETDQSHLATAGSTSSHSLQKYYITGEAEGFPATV
Procedure, shortened: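 VM7Luc4E2 cells (endogenous full-length ER-alpha, 4×ERE-luciferase), kept 5 days in phenol red-free, charcoal-stripped FBS medium; 4,000 cells/well. Compounds added with 0.1 nM (final) 17beta-estradiol, 22 hr at 37C; luminescence read with ONE-Glo after 30 min.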

[17] = qHTS assay to identify small molecule phospholipidosis (PLD) inducers (AID 1259344; active = well fitted curve in the direction sought with a large enough effect; an effect the other way counts as inactive or inconclusive)
Procedure, shortened: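 HepG2 cells on collagen I, attached 4 h at 37 C, were co-treated with compound and LipidTOX Red dye for 24 h at 37 C, then fixed with paraformaldehyde plus Hoechst 33342 and imaged by high-content microscopy for phospholipid accumulation.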

[18] = qHTS assay to identify small molecule HDAC inhibitors (AID 1259364); also: top concentration of the series differs between compounds; nearly all actives have a fitted effect of over 45% in size
Procedure, shortened: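 Wild-type HCT-116 cells, plated overnight at 37 C, exposed to compounds 2 hr at 37 C; luminogenic HDAC-Glo substrate then added 30 min at room temperature. Luminescence reports relative endogenous class I/II HDAC activity.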

[19] = target: Estrogen receptor (Homo sapiens) (UniProt P03372); assay: qHTS assay to identify small molecule agonists of the estrogen receptor alpha (ER-alpha) signaling pathway in the presence of an antagonist (AID 1259383; calls by dose curve; also: top concentration of the series differs between compounds; nearly all actives have a fitted effect of over 15% in size)
Procedure, shortened: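 VM7Luc4E2 cells express endogenous full-length ER-alpha with an ERE-luciferase reporter and were hormone-deprived for 5 days. Compounds at 15 concentrations were added with 10.0nM ICI-182,780 for 22hr at 37C. Luminescence was read with ONE-Glo.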

[20] = target: Thyrotropin receptor (Homo sapiens) (UniProt P16473); assay: qHTS assay to identify small molecule antagonists of the thyroid stimulating hormone receptor (TSHR) signaling pathway (AID 1259385; calls by dose curve; also: nearly all actives have a fitted effect of over 20% in size)
Chain of Thyrotropin receptor (Homo sapiens) (P16473 whole entry, looked up): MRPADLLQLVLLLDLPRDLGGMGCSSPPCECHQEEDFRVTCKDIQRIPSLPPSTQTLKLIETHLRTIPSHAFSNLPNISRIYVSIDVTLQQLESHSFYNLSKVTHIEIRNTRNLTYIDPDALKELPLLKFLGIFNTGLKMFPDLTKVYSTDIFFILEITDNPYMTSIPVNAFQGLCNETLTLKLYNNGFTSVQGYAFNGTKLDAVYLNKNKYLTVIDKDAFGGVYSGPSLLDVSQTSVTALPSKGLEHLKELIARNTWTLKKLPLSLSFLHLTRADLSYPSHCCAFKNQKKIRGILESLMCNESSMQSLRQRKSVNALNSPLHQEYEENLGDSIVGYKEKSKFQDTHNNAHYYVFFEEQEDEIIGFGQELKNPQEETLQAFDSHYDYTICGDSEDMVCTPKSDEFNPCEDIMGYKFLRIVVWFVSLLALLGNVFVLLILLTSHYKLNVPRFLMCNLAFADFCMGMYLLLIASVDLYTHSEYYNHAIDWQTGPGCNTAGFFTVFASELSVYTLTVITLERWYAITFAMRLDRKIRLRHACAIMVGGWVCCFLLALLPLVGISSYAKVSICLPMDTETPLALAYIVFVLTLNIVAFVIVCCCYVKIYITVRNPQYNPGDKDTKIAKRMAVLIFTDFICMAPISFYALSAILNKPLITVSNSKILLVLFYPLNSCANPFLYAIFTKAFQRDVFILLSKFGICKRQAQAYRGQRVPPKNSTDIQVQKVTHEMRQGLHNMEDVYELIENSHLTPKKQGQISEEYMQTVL
Procedure, shortened: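 TSHR-HEK293 cells were plated and held 18 h at 37C/5% CO2, then given compound plus Ro20-1724 and stimulated with TSH at 1.5 ng/mL final. After 30 min at room temperature, cAMP was detected with cAMP-d2/anti-cAMP-cryptate (1 h) by fluorescence.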

Measured: Potency

CC(COc1ccc(Oc2ccccc2)cc1)Oc1ccccn1 (configuration not stated)
not listed: [15] | [16] | [17] | [18] | [19] | [20]
inactive: all other assays above

Clc1cccc(N2CCNCC2)c1
not listed: [1] | [2] | [8] | [11] | [12]
inactive: all other assays above

Cc1ccccc1CO[C@@H]1C[C@@]2(C(C)C)CC[C@]1(C)O2
not listed: [2] | [8] | [9] | [15] | [16] | [17] | [19] | [20]
inactive: all other assays above

CSc1ccc(C(=O)C(C)(C)N2CCOCC2)cc1
not listed: [2] | [9] | [12] | [14] | [15] | [16] | [17] | [20]
inactive: all other assays above

O=[N+]([O-])c1ccc2c3c(cccc13)CC2
active: [7] 21.7 µM
not listed: [2] | [4] | [12] | [15] | [17] | [19] | [20]
inactive: all other assays above

CC(C)(C)C(=O)C(Oc1ccc(Cl)cc1)n1cncn1 (configuration not stated)
not listed: [2] | [12] | [14] | [15] | [17] | [20]
inactive: all other assays above

Cc1ncsc1CCCl
not listed: [2] | [12] | [15] | [19] | [20]
inactive: all other assays above

CC1CCCCC1NC(=O)Nc1ccccc1 (configuration not stated)
not listed: [1] | [2] | [12] | [16] | [17] | [18] | [19]
inactive: all other assays above

Cc1cc(C)c(C(=O)P(=O)(C(=O)c2c(C)cc(C)cc2C)c2ccccc2)c(C)c1
not listed: [1] | [2] | [6] | [9] | [12] | [17] | [19] | [20]
inactive: all other assays above

[As]#[In]
not listed: [1] | [2] | [4] | [7] | [12] | [16] | [17] | [19]
inactive: all other assays above
